High-throughput results (PubChem BioAssay)
Compounds with a hit are over-represented: about 7.1% of the library has one in this group of screens.
S2 tox – cell viability loss in ATXN counter-screen | AID 651635 | Potency, µM (titrated, usually from 56.7 µM), hits mostly cytotoxic | S2 cells (HEK-293 line with an ATXN2-luciferase reporter) viability, CellTiter-Fluor protease fluorescence, 24 h | 0.49% of 400,000 active; further: potency means the concentration at half of the fitted maximal effect; nearly all actives have a fitted effect of over 40% in size
PINK1 modulator – modulators of PINK1 expression; PINK1 immunofluorescence, high-content cytometry, 24 h; Potency, µM (titrated, usually from 76.6 µM), for inactives: top-dose activation (PINK1 increase), most hits filed as activators; 0.2% of 410,000 active; AID 624263; active means well fitted activation curve with a large enough effect; inconclusive means small, poorly fitted or top-dose-only effect; cell line not stated here; further: potency means the concentration at half of the fitted maximal effect; % of control where 0% means no effect; nearly all actives have a fitted effect of over 65% in size
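A stable cell line was treated with compounds at 5 concentrations for 24 hours, with CCCP as control. PINK1 levels and mitochondrial localization were measured by immunofluorescence with mitochondrial, cell and nuclear markers after fixation, read by laser-scanning cytometry.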
ATXN2 expr inh – reduces ATXN2 reporter expression in HEK-293 cells; HEK-293 ATXN2-luciferase reporter, luminescence, 24 h; Potency, µM (top dose mostly 57 µM), for inactives: at the highest dose activity change, negative = inhibition, hits mostly inhibitors; 0.72% of 360,000 active; further: potency means the concentration at half of the fitted maximal effect; on the % scale 0 is the no-effect control and ±100 the full control effect; nearly all actives have a fitted effect of over 55% in size
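ATXN2-luciferase reporter cells (luciferase flanked by upstream and downstream ATXN2 gene portions) were treated 24 h at 37 °C with compounds at up to 57 uM. SteadyGlo luminescence gave expression; GF-AFC fluorescence gave viability.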
SW480 rereplic – inducers of DNA re-replication in SW480 colon cancer cells; SW480 DNA re-replication, Hoechst DNA content imaging, 48 h; Potency, µM (doses to about 46.1 µM), without a hit: at the highest dose re-replication activation, most hits filed as activators; 1.8% of 340,000 active; further: potency means the concentration at half of the fitted maximal effect; % of control where 0% means no effect; nearly all actives have a fitted effect of over 55% in size
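Image-based read-out: total Hoechst fluorescence of nuclei (405 nm excitation, 500-530 nm emission), with hits raising the fraction of high-intensity nuclei. SW480 colon cells incubated 48 hr with compounds at 37 C.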
IL-1B inflam inh – inhibitors of inflammasome signaling (IL-1 beta secretion) | AID 743279 | THP-1 LPS/ATP IL-1B secretion, AlphaLISA, 16 h; active compounds read low | 4.7% of 360,000 active | activity change, % at 57.5 µM; in the data active means activity change below about -50%; inconclusive means mostly about -30% to -49%; further: on the % scale 0 is the no-effect control and ±100 the full control effect
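Secreted IL-1B measured by AlphaLISA bead assay after 16 h compound exposure of THP-1 cells; compounds (final up to 57.5 uM) added 1 h before LPS (250 ng/mL) and ATP (1.25 mM) stimulation; lower signal means less secretion.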
MCF10A rerep – inducers of DNA re-replication in MCF 10A breast cells | MCF 10A DNA re-replication, Hoechst nuclear intensity, 48 h | Potency, µM (titrated, usually from 46.1 µM), for inactives: at the highest dose activity, positive = re-replication, actives largely listed as activators | 2.9% of 350,000 active; further: potency means the concentration at half of the fitted maximal effect; % of control where 0% means no effect; nearly all actives have a fitted effect of over 50% in size
* hit, by the source's call; [ ] = remark or other dose. Unless noted, the call rests on the fitted dose curve; in most records, active means well fitted curve in the direction sought with a large enough effect; inconclusive means small, poorly fitted or top-dose-only effect, or another doubt; inactive means no such curve, though single readings can be large; an effect the other way counts as inactive or inconclusive.

How did CCN(CC)c1ccc(C(=O)N/N=C(\C)c2cccnc2)cc1 do in these assays?
S2 tox: inactive; PINK1 modulator: 0%; ATXN2 expr inh: -3%; SW480 rereplic: -4%; IL-1B inflam inh: -3; MCF10A rerep: 20%

Results for COc1ccc(CNC(=O)CCc2c(C)c3cc4c(C)c(C)oc4cc3oc2=O)cc1OC ?
PINK1 modulator: 3%

Results for COc1cccc(C2C(=O)N(C3CCCCC3)CC(=O)N2Cc2ccc(Cl)cc2)c1 (configuration not stated) ?
PINK1 modulator: 3%

How did CC(C)Oc1ccc(CNC(=O)Nc2ccc3c(c2)N(C)C(=O)c2ccccc2S3)cc1 do in these assays?
PINK1 modulator: 3%

Results for COc1cc(/C=N/Nc2nc3ccccc3s2)ccc1OC(=O)c1ccccc1F ?
S2 tox: inactive; PINK1 modulator: -1%; ATXN2 expr inh: 131%; SW480 rereplic: inconclusive; IL-1B inflam inh: -71*; MCF10A rerep: 21µM*

Results for Cn1ncc2c(N3CCN(c4ccc(Cl)c(Cl)c4)CC3)ncnc21 ?
S2 tox: inactive; PINK1 modulator: 5%; ATXN2 expr inh: 0.95µM*; SW480 rereplic: -4%; IL-1B inflam inh: -60*; MCF10A rerep: 11%

How did CC(C)c1ccc(NS(=O)(=O)c2ccc3[nH]c(=O)ccc3c2)cc1 do in these assays?
S2 tox: inactive; PINK1 modulator: 1%; ATXN2 expr inh: -3%

What do the screens show for `CC1=C(C#N)C(NC(=O)c2ccccc2)(C(F)(F)F)C(=O)N1` (configuration not stated)?
S2 tox: inactive; PINK1 modulator: -1%; ATXN2 expr inh: -4%

What do the screens show for `Cc1csc(C(C)N(C)C(=O)c2cnn(-c3nccc(-c4cc(C)sc4C)n3)c2C)n1` (configuration not stated)?
S2 tox: inactive; PINK1 modulator: 0%

Results for O=[N+]([O-])c1cnc(Nc2ccc(Cl)cn2)c([N+](=O)[O-])c1 ?
S2 tox: inconclusive; PINK1 modulator: 1%; ATXN2 expr inh: -11%; SW480 rereplic: inconclusive; IL-1B inflam inh: -55*; MCF10A rerep: 2%

What do the screens show for `COc1cc(CNCCc2ccccc2)cc(Br)c1OCC(=O)Nc1ccccc1C`?
S2 tox: 28µM*; PINK1 modulator: -3%; SW480 rereplic: inconclusive; IL-1B inflam inh: -67*; MCF10A rerep: inconclusive

Results for COc1ccc(CCNC(=O)c2ccccc2)cc1 ?
S2 tox: inactive; PINK1 modulator: 0%; ATXN2 expr inh: 37%; SW480 rereplic: -1%; IL-1B inflam inh: -5; MCF10A rerep: 0%

How did COc1ccc(/C=C\C(=O)c2c(O)ccc3c(C)cc(=O)oc23)cc1OC do in these assays?
S2 tox: inactive; PINK1 modulator: -1%; ATXN2 expr inh: -1%; SW480 rereplic: inconclusive; IL-1B inflam inh: -70*; MCF10A rerep: inconclusive

How did O=C1CCCC2=C1C(c1ccc(O)cc1)c1c(ccc3ccccc13)N2 (configuration not stated) do in these assays?
S2 tox: inactive; PINK1 modulator: 3%; ATXN2 expr inh: 3%; SW480 rereplic: inconclusive; IL-1B inflam inh: -17; MCF10A rerep: 16µM*

What do the screens show for `COc1cc2c(cc1OC)CN(c1ccc(-c3ccccc3OC)nn1)CC2`?
S2 tox: inconclusive; PINK1 modulator: -3%; ATXN2 expr inh: inconclusive; SW480 rereplic: 6%; MCF10A rerep: 10%

How did CCOC(=O)c1sc(Nc2nc3cc4c(cc3s2)OCO4)cc1C do in these assays?
S2 tox: inactive; PINK1 modulator: 9%; ATXN2 expr inh: 59%; SW480 rereplic: -7%; IL-1B inflam inh: -2; MCF10A rerep: inconclusive

How did COc1ccc(NC(=O)/C(C#N)=C/c2ccc(OCc3cc(=O)n4nc(C)sc4n3)cc2)cc1 do in these assays?
S2 tox: inactive; PINK1 modulator: 5%; ATXN2 expr inh: 14%

Results for Cc1ccc(-c2cc(C(F)F)nc(S(C)(=O)=O)n2)cc1 ?
S2 tox: inconclusive; PINK1 modulator: -2%; ATXN2 expr inh: inconclusive; SW480 rereplic: inconclusive; IL-1B inflam inh: -102*; MCF10A rerep: 4.1µM*

How did CN1CCN(c2ccc(Cl)cc2NC(=O)c2ccc(S(=O)(=O)N(C)C)cc2)CC1 do in these assays?
S2 tox: inactive; PINK1 modulator: 0%; ATXN2 expr inh: -23%; SW480 rereplic: 11µM*; IL-1B inflam inh: inconclusive; MCF10A rerep: 19%

What do the screens show for `O=C(N/N=C/c1ccc2c(c1)OCO2)c1cc(-c2ccccc2Cl)nc2ccccc12`?
S2 tox: inactive; PINK1 modulator: 2%; ATXN2 expr inh: 0%; SW480 rereplic: 20%; IL-1B inflam inh: 24; MCF10A rerep: inconclusive

What do the screens show for `CCOC(=O)c1ccc(N=c2sc(C(=O)OC)cc(=O)n2Cc2ccco2)cc1`?
S2 tox: inconclusive; PINK1 modulator: 0%; ATXN2 expr inh: inconclusive; SW480 rereplic: inconclusive; IL-1B inflam inh: -22; MCF10A rerep: inconclusive

How did COc1ccc(CSCC(=O)N/N=C/c2ccc(OCC(=O)N3CCCCC3)cc2)cc1 do in these assays?
S2 tox: inactive; PINK1 modulator: 1%[38.3 µM]; ATXN2 expr inh: 6%; SW480 rereplic: inconclusive; IL-1B inflam inh: -6; MCF10A rerep: 21µM*

How did OCCNc1nc(Nc2cccc(O)c2)nc2ccccc12 do in these assays?
S2 tox: inactive; PINK1 modulator: 16%; ATXN2 expr inh: -38%; SW480 rereplic: -24%; IL-1B inflam inh: -105*; MCF10A rerep: -4%

What do the screens show for `CC[C@]1(c2ccccc2OC)ON(c2ccccc2C(F)(F)F)C1=O`?
PINK1 modulator: -1%; ATXN2 expr inh: inconclusive; SW480 rereplic: inconclusive; IL-1B inflam inh: 0; MCF10A rerep: inconclusive

What do the screens show for `COc1ccccc1CNc1nc(NCc2ccc(C(C)C)cc2)c2sccc2n1`?
PINK1 modulator: 0%; ATXN2 expr inh: 32µM*; IL-1B inflam inh: -83*
